Bioassay records as filed in PubChem BioAssay.
KCNQ2 inh = KCNQ2 (rat) channel inhibition; O88943; CHO-K1 KCNQ2, FluxOR thallium flux, 20 min; stronger effect = lower value; B-score at 10 µM; hit rate 1.1% among 310,000;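 active = fluorescence ratio B-score at most minus 3 library SDs, with starting brightness B-score within 2 library SDs, cut at about -5.5 in these data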
KCNQ2 pot = potentiators of rat KCNQ2 potassium channel | O88943 | CHO-K1 KCNQ2, FluxOR thallium flux fluorescence; stronger effect = higher value | B-score at 10 µM | hit rate 0.54% among 310,000 | AID 2239;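 active = fluorescence ratio B-score at least 3 SD of library B-scores, with initial fluorescence B-score within 3 of them, cut at about 5.3 in these data; same plate scores as AID 2156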;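 also: B-score of peak minus minimum over baseline fluorescence ratio after K+ and Tl+ stimulus; positive B-score means potentiation of KCNQ2 with more thallium influx and brighter signal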
Numbers stand for hits; n = inactive; x = not tested or not shown. A selection: hits, their analogues and other compounds. The true share with any hit is near 1.6%.

SMILES	KCNQ2 inh	KCNQ2 pot
Cc1cccc(N2CCN(C(=O)N3CCCCC3)CC2)c1C	n	x
O=C(Nc1cccc(F)c1)c1ccc(Br)o1	n	n
O=C(Cc1ccc(Cl)cc1)Nc1ccc(Br)cc1	n	n
Cc1ccc(N(Cc2ccco2)C(=O)c2ccc(N3CCCCC3)c([N+](=O)[O-])c2)cc1	-7.11	n
CC(C)SCCCCOc1ccc2ccccc2c1	-6.9	n
Cc1ccc2[nH]cc(CCNC(=O)C3CCCO3)c2c1 (configuration not stated)	n	n
O=C(CC1C(=O)N(c2ccccc2)C(=S)N1c1ccccc1)c1ccc(Br)cc1 (configuration not stated)	-6.4	n
COC(=O)c1ccc(/C=N/N2CCN(Cc3ccc(C)cc3C)CC2)cc1	-7.8	n
CCn1c(O)c(N=NC(=O)CNC(=O)c2ccco2)c2ccccc21	n	n
CC(Oc1ccc(F)cc1)C(=O)Nc1ccccc1N1CCCCC1 (configuration not stated)	-7.7	n
COc1ccc(/C=C2/SC(=S)N(NS(=O)(=O)c3ccc(C)cc3)C2=O)cc1	n	n
O=C(Nc1cccc(NC(=O)c2ccccc2)n1)c1ccccc1	n	n
CC(OC(=O)CSc1ccc(F)cc1)C(=O)NC1(C#N)CCCCC1 (configuration not stated)	n	n
CCOc1ccc(-c2c(C(=O)N/N=C/C3CCCCC3)nnn2-c2nonc2N)cc1	n	n
O=C(CCCCCCCC(=O)c1ccccc1)c1ccccc1	-6.24	n
COc1ccc(C(=O)NCCC(=O)N2CCC3(CC2)NCCc2[nH]cnc23)cc1	n	n
O=C(Nc1sc2c(c1C(=O)O)CCC2)c1ccccc1	n	n
CCN1CCCC1CNC(=O)Cn1nc(C)n2nc(-c3ccccc3)cc2c1=O (configuration not stated)	n	x
CCOC(=O)c1c(-c2cccs2)csc1NC(=O)CC(C)C	n	x
CCOC(=O)C1=C(c2ccccc2)NC(=O)NC1c1cc(Cl)c(O)c(OC)c1 (configuration not stated)	n	x
CCOc1ccc2nc(/N=C/c3c(C)[nH]n(-c4ccccc4)c3=O)sc2c1	n	20
COc1cccc(NC(=O)CSc2nc3c(sc4ccccc43)c(=O)n2CCCN2CCCC2)c1	-6.67	n
C=CCn1c(SCC(=O)Nc2ccc(C(=O)O)cc2)nnc1-c1cccnc1	n	x
COc1ccc(CNC(=O)C2CCN(c3nc(-c4ccccc4)nc4c3CCC4)CC2)cc1	n	x
CCOc1[nH]n(-c2ccccc2)c(=O)c1C=Nc1ccc(OC)cc1	n	n
SMILES	KCNQ2 inh	KCNQ2 pot
O=C(NC1CCCCC1)C1CC=CCC1C(=O)OCC(Cl)=C(Cl)Cl (configuration not stated)	-5.5	n
O=C(CCCc1ccccc1)NCCc1ccc(F)cc1	n	x
COc1cc2cc(CN(CCc3cccc(C)c3)C(=S)NCCCN3CCOCC3)c(=O)[nH]c2cc1OC	n	x
C=CCN(C)CC/C=C1\c2ccccc2CSc2ccccc21	n	x
Cc1cc(/C=N/n2cnnc2)c(C)n1-c1ccc(OCc2ccc(F)cc2)cc1	-6.18	n
Cc1ccc(N2C(=O)C(Cl)=C(NCc3ccccc3)C2=O)c(C)c1	n	x
COc1ccc(/C=C2\CCCC3C2=NN(C(=O)CSc2ncn[nH]2)C3c2ccc(OC)cc2)cc1 (configuration not stated)	n	x
COc1cccc(CNC(=O)Nc2cccs2)c1	n	5.67
CC(C)N1C(=O)CSC1c1ccc(Br)cc1 (configuration not stated)	n	x
COc1ccc(-c2n[nH]c(C)c2-c2cnn(-c3ccccc3)c2)c(O)c1C	n	x
O=C(C#Cc1ccccc1)Nc1cccc(F)c1	n	x
CCN1CCSc2ccc(C(=O)NCc3ccccc3Br)cc21	-6.1	n
COc1cc(OC)cc(C(=O)N(Cc2nc(-c3cccc(C)c3)no2)C(C)C)c1	n	x
CCN(CC)CCn1c(NCc2nc3ccccc3n2Cc2ccccc2)nc2ccccc21	-6.2	n
O=C(CC12CC3CC(CC(C3)C1)C2)Nc1ccc(C(=O)O)cc1	n	x
CCn1c(CCC(=O)N(C)CC(=O)Nc2cccc(F)c2)nc2cc(S(=O)(=O)N(C)C)ccc21	n	n
CC(=O)c1cnc2c(-c3ccc(Cl)cc3)c(C)nn2c1C	-5.8	n
Cc1csc(=O)n1CCC(=O)OCC(=O)Nc1cccc(C#N)c1	n	x
CCCc1nc(SCC(=O)N2CCCCCC2)c2c(=O)n(C)c(=O)n(C)c2n1	n	19
CC12CN(NC(=O)c3ccccc3F)C3(C#N)CC1CCC23C (configuration not stated)	n	n
COc1ccc(C2CC(=O)c3cnc(Nc4cc(C)cc(C)c4)nc3C2)cc1 (configuration not stated)	-5.9	n
COC(=O)[C@]1(Cc2ccccc2)N[C@H](c2ccc(-c3ccc4c(c3)OCO4)cc2)[C@@H]2C(=O)N(C)C(=O)[C@@H]21	n	x
COC(=O)c1cc(-c2ccc3c(c2)OCO3)nc2ccccc12	n	n
OC(CNCC1CCCO1)Cn1c2ccc(Cl)cc2c2cc(Cl)ccc21 (configuration not stated)	-7.59	n
COc1ccc(/C=N/Nc2nc(N3CCCC3)nc(N3CCCC3)n2)cc1	n	x
SMILES	KCNQ2 inh	KCNQ2 pot
O=C(Nc1ccc(F)c(Cl)c1)C1CC2CCC1C2 (configuration not stated)	n	x
Cc1ccc(NC(=O)c2ccc(OC(=O)c3ccco3)cc2)cc1	n	x
CCN(CC)C(=O)c1c(Cl)nc(C)c([N+](=O)[O-])c1C	n	n
CCOC(=O)N1CCN(C(=O)CN(c2cccc(C)c2)S(=O)(=O)c2ccc(C)cc2)CC1	n	n
CN(C(=O)COC(=O)C(Cc1ccccc1)NC(=O)c1ccccc1)c1ccccc1 (configuration not stated)	-5.7	n
Cc1ccc(S(=O)(=O)N2c3ccccc3OCC2C(C)(C)C)cc1 (configuration not stated)	n	x
O=C1CC(c2ccc(Br)cc2)NC(c2ccc(Br)cc2)C1c1ccccc1 (configuration not stated)	-5.7	n
COc1cccc(CN(C)C(=O)c2cc(S(=O)(=O)N3CCN(c4ccccc4)CC3)ccc2Cl)c1	-5.6	n
CC(C)C(CCNC(=O)CC(Cc1ccccc1)c1ccco1)c1ccco1 (configuration not stated)	-14	n
Cc1cc(-c2ccccc2)nc2cc(C(=O)N(Cc3ccccc3)Cc3ccccc3)nn12	-7.24	n
Cc1nc(C(=O)Nc2cc(Cl)ccc2Cl)nn1-c1cc(OC(C)C)c(Cl)cc1Cl	-6.4	n
Cc1ccc(NC(=S)NCCc2ccccc2)c(C)c1	n	x
O=C(CN1C(=O)C2CC=CCC2C1=O)Nc1nc2ccc(F)cc2s1 (configuration not stated)	-6.73	n
COc1ccc(C(=O)NNC(=O)COc2ccc(Cl)cc2C)cc1S(=O)(=O)N1CCOCC1	-5.6	n
COc1ccc(C2CC(=O)c3cnc(NC(=O)c4cc(OC)cc(OC)c4)nc3C2)cc1 (configuration not stated)	n	n
CCN(C(=O)COC(=O)c1cccs1)c1c(N)n(Cc2ccccc2)c(=O)[nH]c1=O	n	n
Cc1ccc(-c2ocnc2C(=O)Nc2ccccc2C(=O)N2CCCC2)cc1	n	n
Cc1cc(OCC(=O)N2CCN(c3ccccn3)CC2)cc(C)c1Br	-5.98	n
CS(=O)(=O)N1CCN(c2ccccc2NC(=O)c2cccc3ccccc23)CC1	n	x
CC(C)N(C(=O)COc1ccc(Br)cc1Cl)C(C)C	-5.68	n
